In PubChem BioAssay AID602393 (Broad Institute, 2012):
Hit rate of the full screen: of about 350,000 compounds, about 7,000 (2%) were called active. What follows is part of a selection rich in actives, with near analogues and random picks from the rest. A number with no mark means an inactive call. Rule as the data show it: active = activation above about 40%; inconclusive = no clear call, values can overlap the other calls; inactive = below that.

Assay: raisers of Bmi1 knock-in reporter signal – mouse ES cells, Bmi1 luciferase knock-in, single point, esBAF inhibitor project, primary screen (AID 602393);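 also: 0% = median of the plate's neutral control wells and 100% = double that signal; a rise in the Bmi1 reporter signal indicates esBAF inhibition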
Settings: 24 h, at 12.5 µM, active compounds read high, 100% = twice the neutral-well signal
`O=C1c2ccccc2C(=O)N1CCCCCCN1C(=O)c2ccccc2C1=O` gave a reporter increase of 5.74%. For `CN1c2ccc(C#Cc3cccnc3)cc2[C@@H]2[C@@H](CCN2S(=O)(=O)c2ccccc2)[C@H]1CO`, the reporter increase was 11.3%. For `C/C=C/c1cnc2c(c1)C(=O)N([C@H](C)CO)C[C@H](C)[C@@H](CN(C)S(=O)(=O)c1ccccc1F)O2`, the reporter increase was 0.934%. Molecule `COc1cccc(NC(=O)COc2cccnc2[N+](=O)[O-])c1` has a reporter increase of 20%. Molecule `CSc1ccc(CNC(=O)c2ccc(NC(=O)C3=CSCCO3)cc2)cc1` has a reporter increase of 15.9%. Molecule `COc1ccc(CNC(=O)c2ccc(Br)s2)cc1OC` has a reporter increase of -1.1%. Work on `CC(C)Nc1nnc(SCC(=O)/C=C2\N(C)c3ccccc3C2(C)C)s1` yielded a reporter increase of -0.0975%. `C[C@H]1CN([C@@H](C)CO)C(=O)c2cc(NC(=O)Cn3cnnn3)ccc2O[C@H]1CN(C)C(=O)NC1CCCCC1` gave a reporter increase of -0.29%. In the case of `C[C@@H]1CN([C@H](C)CO)S(=O)(=O)c2ccc(-c3cccc(F)c3)cc2O[C@H]1CN(C)S(=O)(=O)c1ccc(F)cc1`, the reporter increase is reported as 10%. With `NS(=O)(=O)c1ccc(NS(=O)(=O)/C=C/c2ccccc2)cc1` the reporter increase was -2.76%. In the case of `O=C(Nc1ncccc1O)c1ccc(C(=O)c2ccccc2)cc1`, the reporter increase is reported as 21.1%. In the case of `Cc1ccc(C(=O)COC(=O)CCN2C(=O)C3C4CCC(C4)C3C2=O)cc1C` (stereo not drawn), the reporter increase is reported as 0.309%. For `Cc1ccc(-c2csc(NC(=O)c3cccs3)n2)cc1`, the reporter increase was 53.5% (active). With `Cc1ccc(OC(=O)c2c(C)nn(-c3ccccc3)c2C)cc1` the reporter increase was 65% (active). With `Cc1ccc(Cc2nc(-c3cccc(C)c3)no2)cc1` the reporter increase was 60.8% (active). For `COc1ccccc1S(=O)(=O)N1CC[C@H]2[C@@H](CO)N(C)c3ccc(C#Cc4ccccc4)cc3[C@H]21`, the reporter increase was -3.04%. `COc1ccc(Nc2cc(=O)oc3ccccc23)cc1` showed a reporter increase of 3.87%. In the case of `CC(C)NC(=O)COCc1cc(-c2ccc3c(c2)OCO3)on1`, the reporter increase is reported as 16.1%. With `O=C(NC1CCCCC1)[C@@H]1[C@@H](CO)[C@@H]2Cn3c(cccc3=O)[C@@H]2N1C(=O)CC1CC1` the reporter increase was 0.341%. In the case of `CNC[C@H]1Oc2cc(C#CC(C)(C)O)ccc2S(=O)(=O)N([C@@H](C)CO)C[C@@H]1C`, the reporter increase is reported as -0.555%. Molecule `C[C@H](NC(=O)C[C@H]1C=C[C@H](NS(=O)(=O)c2cccc(F)c2)[C@@H](CO)O1)c1ccccc1` has a reporter increase of -4.57%. With `C[C@@H](NC(=O)[C@H]1[C@H](CO)[C@H]2Cn3c(cccc3=O)[C@H]2N1C(=O)C1CC1)c1ccccc1` the reporter increase was 2.89%. Molecule `CO[C@@H]1CN(C)C(=O)c2cc(NS(=O)(=O)CC(F)(F)F)ccc2OC[C@H](C)N(Cc2ccccn2)C[C@@H]1C` has a reporter increase of 0.135%. With `Cc1ccc(S(=O)(=O)N[C@@H]2CC[C@H](CCNC(=O)C3CCOCC3)O[C@@H]2CO)cc1` the reporter increase was 3.97%. In the case of `O=C(CNC(=O)c1ccco1)NNC(=O)c1ccc(Br)cc1`, the reporter increase is reported as -0.872%. Molecule `COc1ccc(-c2nnc(NC(=O)CS(=O)(=O)c3ccc(Cl)cc3)o2)c(OC)c1` has a reporter increase of -8.93%. With `CCOC(=O)N1CCN(S(=O)(=O)c2ccc(OC)cc2)CC1` the reporter increase was -4.19%. Work on `O=C(NNC(=S)NC1CCCCC1)c1ccccc1Cl` yielded a reporter increase of 12.8%. `Fc1cccc(Cc2c(-c3ccc(Cl)cc3)nc3ccc(Cl)cn23)c1` showed a reporter increase of 7.58%. For `O=C(Nc1cccc([N+](=O)[O-])c1)N1CCc2ccccc2C1`, the reporter increase was 45.9% (active). Molecule `CC(=O)c1ccc(N2Cc3ccccc3C2)cc1` has a reporter increase of 23.9%. `CCn1ccnc1CN(C)C(=O)c1cc(COc2ccc(Cl)cc2OC)on1` gave a reporter increase of 1.62%. `Cc1cccc(NC(=O)c2ccc3ccccc3n2)n1` gave a reporter increase of 25.2%. In the case of `O=C(Cn1c(NCCO)nc2ccccc21)c1ccc(Cl)cc1Cl`, the reporter increase is reported as -0.748%. In the case of `O=C(CN1C(=O)COc2ccccc21)Nc1ccc(F)cc1`, the reporter increase is reported as 72.1% (active). For `COc1ccc([C@H]2CC(=O)C=C(/C=C/c3ccccc3)C2)cc1`, the reporter increase was 70.2% (active). In the case of `COc1ccc(C(=O)COC(=O)CN2C(=O)C3CC=CCC3C2=O)c(OC)c1` (stereo not drawn), the reporter increase is reported as -4.47%. Work on `CC(C)n1c(COc2ccccc2)nc2ccccc21` yielded a reporter increase of -1.17%. With `CCC(=O)N1[C@@H]2CN(C(=O)Nc3ccc(Cl)cc3)c3ccccc3[C@@H]2[C@@H]1CO` the reporter increase was 7.74%. For `CC(=O)Nc1ccc(C(=O)CSc2nc3ccc(C)cc3[nH]2)cc1`, the reporter increase was 1.14%. Work on `CCc1c(C)sc(NC(=O)c2ccc(Br)o2)c1C(=O)OC` yielded a reporter increase of 0.318%. Molecule `Cc1cccc(C)c1NC(=O)COC(=O)c1c(C)nn(-c2ccccc2)c1C` has a reporter increase of -0.0425%. Work on `CN1CCc2ccccc2C1Cc1ccccc1NC(=O)c1sc2ccccc2c1Cl` (stereo not drawn) yielded a reporter increase of 51%. `C[C@@H]1CN([C@H](C)CO)C(=O)c2cc(-c3cccc(C#N)c3)cnc2O[C@H]1CN(C)C(=O)C1CCC1` gave a reporter increase of -9.7%. `Cc1ccc(S(=O)(=O)Nc2ccc3c(c2)C(=O)N([C@H](C)CO)C[C@H](C)[C@@H](CN(C)S(=O)(=O)c2cn(C)cn2)OCCCC[C@H](C)O3)cc1` showed a reporter increase of -6.8%. In the case of `O=C(C[C@H]1C=C[C@@H](NC(=O)CC2CC2)[C@H](CO)O1)NCc1ccc(-c2ccccc2)cc1`, the reporter increase is reported as 1.19%. In the case of `CC(C)C(C)NC(=O)COc1ncnc2ccccc12` (stereo not drawn), the reporter increase is reported as -6.72%. `CO[C@@H](CN(C)S(=O)(=O)c1ccc(F)cc1)[C@H](C)CN(C(=O)Nc1ccccc1F)[C@@H](C)CO` showed a reporter increase of 7.4%. In the case of `Cc1cccc(NC(=O)/C=C/c2ccc3c(c2)OCO3)n1`, the reporter increase is reported as 9.44%. For `CO[C@H]1CN(C)C(=O)c2cc(NC(=O)c3cc(C)on3)ccc2OC[C@@H](C)N(C(C)=O)C[C@H]1C`, the reporter increase was -1.52%. In the case of `Cc1cccc(CSc2ccc(-c3cccs3)nn2)c1`, the reporter increase is reported as 50.5% (active). For `COc1ccc(N(CCC(=O)NCCc2ccccc2)S(=O)(=O)c2ccc(C)cc2C)cc1`, the reporter increase was 77.9% (active). In the case of `CC(Sc1ncnc2c1cnn2-c1ccccc1)C(=O)Nc1ccc(N2CCOCC2)cc1` (stereo not drawn), the reporter increase is reported as 13.9%. Work on `CNC[C@H]1Oc2ccc(NS(=O)(=O)c3ccccc3)cc2CC(=O)N([C@H](C)CO)C[C@@H]1C` yielded a reporter increase of -1.73%. For `Cn1c(Nc2cccc(Cl)c2)nc2ccccc21`, the reporter increase was 53.4% (active). With `C[C@@H]1CN([C@H](C)CO)C(=O)c2ccccc2-c2ccccc2CO[C@H]1CN(C)C(=O)CCC(F)(F)F` the reporter increase was -0.31%. With `Cc1ccc2nc(/C(C#N)=C\c3ccc(OC(=O)c4cccs4)cc3)[nH]c2c1` the reporter increase was 113% (active). In the case of `CN(C)C(=O)c1cccc(-c2ccc3n(c2=O)C[C@H]2N[C@@H]3[C@@H](C(=O)NC3CCC3)[C@@H]2CO)c1`, the reporter increase is reported as -3.26%. In the case of `CC(C)c1c(C(=O)N/N=C/c2ccc(-c3ccccc3)cc2)nnn1-c1nonc1N`, the reporter increase is reported as -2.09%. Work on `O=C(Nc1nnc(C2CC2)s1)C1=NN(C2CCS(=O)(=O)C2)C(=O)CC1` (stereo not drawn) yielded a reporter increase of 4.96%. For `COc1ccccc1-c1sc2ccccc2c1-c1ccc(C(C)=O)cc1`, the reporter increase was 34.4%. `Cc1ccccc1CC1(CO)CCCN(C(=O)c2cc(-c3ccccc3)no2)C1` (stereo not drawn) showed a reporter increase of -3.48%. In the case of `CCOC(=O)c1cc2ccccc2n1CC(=O)c1ccccc1`, the reporter increase is reported as 2.35%. In the case of `CN(C(=O)CSc1nnnn1-c1ccccc1)C1CCCCC1`, the reporter increase is reported as 22.5%. Work on `C[C@H](CO)N1C[C@H](C)[C@H](CN(C)C(=O)C2CCOCC2)Oc2ncc(-c3ccccc3F)cc2C1=O` yielded a reporter increase of -0.932%. For `COc1ccc(S(=O)(=O)Nc2ccc3c(c2)C(=O)N([C@@H](C)CO)C[C@@H](C)[C@H](CN(C)C(=O)Nc2ccc(C(F)(F)F)cc2)OCCCC[C@@H](C)O3)cc1`, the reporter increase was 7.49%. Work on `O=C(CN1CCCSc2ccccc21)N1CCN(S(=O)(=O)c2ccccc2)CC1` yielded a reporter increase of 3.15%. For `COc1ccc(C(=O)CCc2ccccc2O)c(OC)c1`, the reporter increase was 92.4% (active). `COCC(=O)N(C)C[C@H]1[C@@H](c2ccc(-c3cccnc3)cc2)[C@H](CO)N1C(C)=O` gave a reporter increase of 3.19%. `COC(=O)c1c(C)[nH]c(C(=O)NCCc2ccc(S(N)(=O)=O)cc2)c1C` showed a reporter increase of -4.52%. With `O=C(Nc1ccc(Cl)cc1)c1csc([C@@H]2O[C@H](CO)[C@H](O)[C@H](O)[C@H]2O)n1` the reporter increase was -3.58%. With `CC(C)=C1SC(N2CCN(c3cccc(C)c3)CC2)=NC1=O` the reporter increase was -1.1%. In the case of `O=C(Nc1ccc(Oc2ccccc2)cc1)c1ccco1`, the reporter increase is reported as 45.8% (active). For `COC(=O)c1ccc(CNC(=O)c2ccc3oc(C(C)C)nc3c2)cc1`, the reporter increase was 49% (active). For `COc1ccc(N=Cc2c(O)[nH]c3ccccc23)cc1OC`, the reporter increase was 73.5% (active). `COc1cccc(C2CC(c3ccccc3)=NN2S(=O)(=O)c2ccccc2)c1OC` (stereo not drawn) showed a reporter increase of -2.12%. With `Cc1cccc(CN(C)C[C@@H]2OCc3cn(nn3)CCCC(=O)N([C@@H](C)CO)C[C@H]2C)c1` the reporter increase was -0.643%. For `CCc1cc2c(=O)c(-c3nc4ccccc4n3C)c(CCCC(=O)O)oc2cc1OC(=O)C(C)(C)C`, the reporter increase was 6.89%.
